Several values for one entry are separate records, joined by “and”; a condition that tells them apart may be missing. Equal values may be shown once. Out of some 16,000 compounds screened, about 4,000 (25%) were called active. Roughly 26% stayed inconclusive and do not appear here. These entries were drawn from the full list. Values without a mark were called inactive. The call rests on the fitted dose curve; in most records, active means well fitted curve in the direction sought with a large enough effect; inconclusive means small, poorly fitted or top-dose-only effect, or effect the other way; inactive means no such curve, though single readings can be large or run the other way.
Biological target: Cytochrome P450 2C9 (Homo sapiens) (UniProt P11712)
Test: Cytochrome panel assay with activity outcomes
Conditions: recombinant CYP, pro-luciferin dealkylation, luminescence, p450-cyp2c9; series mostly up to 57.1 µM
On the % scale 0 is the no-effect control and ±100 the full control effect.

Chain of Cytochrome P450 2C9 (Homo sapiens) (P11712 whole entry, looked up): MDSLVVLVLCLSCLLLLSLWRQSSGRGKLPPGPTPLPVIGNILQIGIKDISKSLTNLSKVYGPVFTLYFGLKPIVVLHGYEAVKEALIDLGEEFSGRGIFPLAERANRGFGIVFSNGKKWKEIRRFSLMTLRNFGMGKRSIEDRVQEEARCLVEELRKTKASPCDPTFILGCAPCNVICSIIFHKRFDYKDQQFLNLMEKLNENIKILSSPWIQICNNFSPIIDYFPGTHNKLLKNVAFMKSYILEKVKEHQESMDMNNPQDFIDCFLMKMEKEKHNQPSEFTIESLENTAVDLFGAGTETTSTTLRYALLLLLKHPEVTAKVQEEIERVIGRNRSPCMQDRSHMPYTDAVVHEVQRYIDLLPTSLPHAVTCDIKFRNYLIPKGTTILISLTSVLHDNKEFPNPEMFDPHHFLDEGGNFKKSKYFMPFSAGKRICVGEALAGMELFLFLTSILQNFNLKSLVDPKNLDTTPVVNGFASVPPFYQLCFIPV

Compound	activity, negative = inhibition	AC50
COc1ccccc1-c1ccc2ncnc(NCCNC(C)=O)c2c1	-2.65% [at 2.29 µM]	–
CCN1CCN(c2nc3c(c(=O)[nH]c(=O)n3C)n2CCCSc2ncccn2)CC1	–	inactive
CCOc1cc(/C=N/NC(=O)CNc2cccc(C)c2)ccc1OC(=O)c1ccccc1	–	5010 nM (active)
Cc1cccc2c(SCC(=O)NCC3CCCO3)nc(-c3ccc(F)cc3)nc12 (stereo not drawn)	–	3980 nM (active)
CCc1cc2c(NCCO)ncnc2s1	–	1580 nM (active)
Cc1cccc(CNc2cc(-c3c(C)noc3C)ncn2)c1	-2.84% [at 2.29 µM]	–
CC1(C(=O)CSc2nc3ccccc3s2)CCC(=O)O1 (stereo not drawn)	–	inactive
Cc1ccc(-c2nc3ccccc3s2)cc1NC(=S)NC(=O)c1ccccc1	–	3550 nM (active)
COc1ccc(C(=O)N2CCC[C@@]3(CCN(CC(C)C)C3)C2)cc1	–	inactive
Cc1ccc(O)c(C(=O)c2cc(C#N)c(=O)n(-c3c(C)n(C)n(-c4ccccc4)c3=O)c2)c1	–	15800 nM (active)
COc1cccc(-c2cncnc2NCc2cnc(C)cn2)c1	4.41% [at 2.29 µM]	–
O=C1C2C3C=CC(C3)C2C(=O)N1/N=C/c1cn(Cc2ccc(F)cc2)c2ccccc12 (stereo not drawn)	–	inactive
COc1ccc(-c2nc3cnc(N4CCN(C)CC4)nc3n(CCc3ccccc3)c2=O)cc1	–	inactive
Cc1nn(-c2nc3ccccc3[nH]2)c(N)c1-c1ccc(Cl)cc1	–	3980 nM (active)
Cc1ccc(C)n1N1C(=O)/C(=C\c2ccc(Cl)cc2)SC1=S	–	5010 nM (active)
N=c1c(C(=O)NC2CCCC2)cc2c(=O)n3ccccc3nc2n1C1CCCC1	–	inactive
COC(=O)[C@@]1(Cc2ccccc2)[C@H]2c3cc(C(=O)N4CCCC4)n(Cc4cccc5ccccc45)c3C[C@H]2CN1C(=O)c1ccccc1	–	251 nM (active)
CN1CCN(c2ncc3ncc(=O)n(CCc4ccccc4)c3n2)CC1	–	inactive
COc1ncc2nc(-c3cc(F)cc(F)c3)c(=O)n(-c3ccccc3)c2n1	–	inactive
Cc1cccc(CNc2ncncc2-c2ccccc2Cl)c1	7.19% [at 2.29 µM]	–
COc1cccc(-c2nc(NCc3ccccc3)c3ccccc3n2)c1	–	1260 nM (active)
CN(C)c1ccc(NC(=O)c2cccc(N3C(=O)C4C5C=CC(C5)C4C3=O)c2)cc1 (stereo not drawn)	–	inactive

Compound	activity, negative = inhibition	AC50
C[C@@H](c1ccccc1)N1C(=O)[C@H]2[C@H]3[C@H](O)[C@H](O)C/C(=N/OC[C@@H](O)COCc4ccco4)[C@H]3CC[C@@H]2C1=O	10.7% [at 11.4 µM]	–
O=C(O)C/C(=C\c1ccco1)C(=O)O	4.79% [at 11.4 µM]	–
CCc1ccc2c(c1)c(N=NC1=NC(=O)CS1)c(O)n2CC	–	12600 nM (active)
C[C@@H](c1ccccc1)N1C(=O)[C@H]2[C@H]3[C@H](O)[C@H](O)C/C(=N/OCc4ccccc4)[C@H]3CC[C@@H]2C1=O	-20.1% [at 11.4 µM]	–
COC(=O)C1(Cc2ccccc2)C=C2C(=C(C)C(=O)C2C)CN1 (stereo not drawn)	–	inactive
CO[C@@H]1COC(=O)[C@H]2CCCN2C(=O)[C@@H](C)COC(=O)[C@H](COCc2ccccc2)NC(=O)C/C=C\[C@H]1C	10.5% [at 11.4 µM]	–
O=C(Cn1nc(C(F)F)cc1C(F)F)N/N=C/c1ccc2c(c1)OCO2	–	inactive
N#Cc1cccc(-c2cc(NCc3ccccc3)ncn2)c1	10.6% [at 2.29 µM]	–
CC1=C(C(=O)O)N2C(=O)C(NC(=O)c3ccn(C)n3)C2SC1 (stereo not drawn)	–	inactive
CC(C)(C)c1[nH]nc2c1C(c1ccc(OC(=O)c3ccco3)cc1)C(C#N)=C(N)O2 (stereo not drawn)	–	4470 nM (active)
Cc1ccc(C)c(/C(=N\N=C(N)N)C2CC2)c1	-5.2% [at 11.4 µM]	–
C/C(=N\N1CCN(C2c3ccccc3-c3ccccc32)CC1)c1cccnc1	–	562 nM (active)
CC(C)=C[C@H]1[C@@H](COC(=O)c2ccccc2Cl)C1(C)C	-5.63% [at 11.4 µM]	–
Oc1ccc2ccccc2c1Cc1c(O)ccc2ccccc12	–	2000 nM (active)
Cc1nnc(NC(=O)CSc2ncnc3c2cnn3-c2ccccc2C)s1	–	inactive
O=C(O)c1ccccc1-c1ccccc1C(=O)Nc1ccc2c(c1)Cc1cc(F)ccc1-2	–	2510 nM (active)
NC(=O)c1cc[n+](CC2=C(C(=O)O)N3C(=O)[C@@H](NC(=O)[C@H](c4ccccc4)S(=O)(=O)[O-])[C@@H]3SC2)cc1	–	inactive
CCC(=O)Nc1ccc(C(=O)NNC(=O)c2cccs2)cc1	–	inactive
Fc1ccc(-c2[nH]ncc2-c2nnnn2-c2ccccc2)c(F)c1	–	7940 nM (active)
Clc1ccccc1-c1nc(N/N=C/c2cccnc2)c2ccccc2n1	–	2240 nM (active)
N[C@@H](CSS(=O)(=O)O)C(=O)O	–	12600 nM (active)
CCC1(C)CC(CCNS(=O)(=O)c2ccc(C)cc2)(c2ccc(C)cc2)CCO1 (stereo not drawn)	–	5620 nM (active)

Compound	activity, negative = inhibition	AC50
CCCC/C=C/C(NC(=O)c1cccs1)c1ccccc1 (stereo not drawn)	–	316 nM (active)
Cc1ccccc1-c1nccc(NCc2cccs2)n1	-17.9% [at 2.29 µM]	–
Cc1nn(Cc2ccccc2Cl)c(C)c1NC(=O)CCCn1nc(C)c([N+](=O)[O-])c1C	–	inactive
COCCNc1ncnc2ccc(-c3c(C)noc3C)cc12	7.8% [at 2.29 µM]	–
CCCC/C=C/C(NC(=O)c1ccc(C(F)(F)F)cc1)c1ccccc1 (stereo not drawn)	–	2000 nM (active)
Cc1ccc(/C=C/C2=Cc3c(sc(NC(=O)CSc4n[nH]c(N)n4)c3C#N)C(C)(C)C2)o1	–	2820 nM (active)
CN(C)c1ccnc(-c2ccccc2C(F)(F)F)n1	10.1% [at 2.29 µM]	–
Cc1ccccc1NC(=S)NC(=O)c1cc(-c2ccccc2)nc2ccccc12	–	3550 nM (active)
CCCN1C[C@@H](CSC)C[C@H]2c3cccc4[nH]cc(c34)C[C@@H]21	–	inactive
c1cncc(-c2ccc3ncnc(NCCN4CCOCC4)c3c2)c1	23.6% [at 2.29 µM]	–
CC1=C(C(N)=O)C(c2cccs2)n2nc(-c3cccc(Cl)c3)nc2N1 (stereo not drawn)	–	12600 nM (active)
CC(C)(C)CC(=O)NC(=S)N1CCCCCC1	–	inactive
Cc1ccc(N(Cc2ccccc2)Cc2ccccc2)cc1	-16.6% [at 11.4 µM]	–
CCCCCCCCC(=O)NCc1cc(OC)c(O)cc1I	–	inactive
CCn1c(SCc2ccc(C)cc2)nnc1-c1nn(-c2ccccc2)ccc1=O	–	inactive
COc1ccccc1-c1nccc(NC2CCNCC2)n1	3.9% [at 2.29 µM]	–
CCN(CC)C(=O)CSc1nnc(-c2ccco2)n1N	–	inactive
C/C(=N\N=C(c1ccccc1)c1ccccc1)c1cccs1	–	708 nM (active)
Cn1nc(C(F)(F)F)c(/C=N/OC(=O)c2ccccc2Cl)c1SCc1ccc(Cl)cc1	–	3980 nM (active)
COc1ccc(CCNC[C@H](O)c2ccc(O)cc2)cc1OC	–	inactive
CN1CCC[C@@H](CC2c3ccccc3Sc3ccccc32)C1	-1.06% [at 25.6 µM]	–
Cn1c(=O)cc(OCCCC(=O)N2CCN(c3ccccc3)CC2)c2ccccc21	–	2510 nM (active)

Compound	activity, negative = inhibition	AC50
O=C(c1cnccn1)N1CCC2(CCCN(c3ccccn3)C2)CC1	–	inactive
CCOC(=O)C1=C[C@@]2(CC)CCCN3CCc4c(n1c1ccccc41)[C@H]32	–	inactive
Cc1ccc(S(=O)(=O)NCc2cccc([N+](=O)[O-])c2)cc1	24.1% [at 11.4 µM]	–
CCOc1cc(CNCCc2ccc(S(N)(=O)=O)cc2)cc(Cl)c1OCc1ccccc1	–	12600 nM (active)
O=C(Nc1cccnc1Cl)C1c2ccccc2Oc2ccccc21	–	1120 nM (active)
Cc1ccc(S(=O)(=O)NC(=O)NN2C[C@H]3CCC[C@@H]3C2)cc1	16.2% [at 25.6 µM]	–
CCCC/C=C/C(NC(=O)c1ccccc1)c1ccccc1 (stereo not drawn)	–	10000 nM (active)
O=C(O)[C@@H](c1ccccc1)[C@@H](C(=O)O)c1ccccc1	0.327% [at 11.4 µM]	–
CCCCCCC(C)n1cc(C(C)=O)c(=O)[nH]c1=O (stereo not drawn)	–	inactive
O=C(Nc1ccc(F)cc1Cl)c1ccc2c(=O)n3c(nc2c1)CCCCC3	–	inactive
CC(=O)N1N=C(c2cccc([N+](=O)[O-])c2)OC1c1ccccc1Cl (stereo not drawn)	–	891 nM (active)
CCCc1ccc(-c2cc(C(=O)NN3CCOCC3)c3ccccc3n2)cc1	–	2510 nM (active)
NC(=O)c1ccc(C2SCC(=O)N2Cc2ccccc2)cc1 (stereo not drawn)	–	12600 nM (active)
COc1cccc(NC(=O)c2cc(-c3cccnc3)nc3c(Cl)cccc23)c1	–	794 nM (active)
CCCCNc1c(C(=O)OCC)c(C)nc2c1cnn2CC	–	inactive
Cn1cccc1C(=O)N1CCC2(CCCN(Cc3ccc(C#N)cc3)C2)CC1	–	inactive
C[C@@H]1/C=C\CC(=O)OC[C@H](C)C(=O)N[C@@H](Cc2ccccc2)C(=O)OC1	10.4% [at 11.4 µM]	–
O=C1C[C@@H](O)[C@@H](O)[C@H]2[C@@H]3C(=O)N(C[C@@H]4CCCO4)C(=O)[C@@H]3CC[C@H]12	21.7% [at 11.4 µM] and 13.9% [at 11.4 µM]	–
Cc1noc(C)c1-c1cncnc1N(C)Cc1ccco1	17.6% [at 2.29 µM]	–
CC(=O)N1N=C(c2cccc([N+](=O)[O-])c2)OC1c1ccc(Cl)cc1Cl (stereo not drawn)	–	1260 nM (active)
O=C(N/N=C/c1ccc(Cl)cc1Cl)Nc1ccccc1	–	inactive
COC(=O)C/C=C\[C@@H](C)[C@@H](CO)NS(=O)(=O)c1ccc(C)cc1	-7.12% [at 11.4 µM]	–

Source: PubChem BioAssay AID1851 (National Center for Advancing Translational Sciences (NCATS), 2009)
